S1P4 antagonist – blocks the human S1P4 receptor; S1P4-expressing cells, antagonist mode, reporter read-out; O95977; hit rate 0.26% among 220,000; inhibition, % at 4.98 µM; AID 1510; in the data active = inhibition above about 29%;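 note: 0% = wells stimulated with agonist and 100% = vehicle wells without agonist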
Target sequence (O95977 whole entry, looked up): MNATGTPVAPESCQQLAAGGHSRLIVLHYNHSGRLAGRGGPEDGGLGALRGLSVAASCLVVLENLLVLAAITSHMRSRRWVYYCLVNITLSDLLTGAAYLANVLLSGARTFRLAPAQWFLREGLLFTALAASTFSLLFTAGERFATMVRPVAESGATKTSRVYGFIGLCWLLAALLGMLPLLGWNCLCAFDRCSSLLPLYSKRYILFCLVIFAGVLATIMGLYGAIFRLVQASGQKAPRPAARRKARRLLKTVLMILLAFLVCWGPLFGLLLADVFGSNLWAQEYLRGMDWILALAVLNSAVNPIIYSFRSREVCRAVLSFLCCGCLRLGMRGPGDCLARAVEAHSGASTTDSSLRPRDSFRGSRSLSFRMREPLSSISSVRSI
S1P3 antagonist – blocks the human S1P3 receptor; CHO S1P3 NFAT-BLA reporter, FRET fluorescence, antagonist mode; Q99500; hit rate 0.27% among 170,000; inhibition, % at 4.98 µM;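 active = inhibition above the plate cutoff, the mean inhibition of test wells on that plate plus 3 SD, cut at about 28% in these data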;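 note: cells challenged with S1P at its EC80 of 0.8 µM; blue over green emission ratio from cleaved BLA substrate after 4 h stimulation; 0% = S1P-stimulated wells and 100% = unstimulated DMSO-only wells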
Pf gametocyte – inhibitors of late stage P. falciparum gametocyte viability | P. falciparum stage V gametocytes, ATP luminescence, 24 h | inhibition, % at 10.9 µM | hit rate 0.065% among 150,000 | AID 743093;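 active = inhibition above the mean plus 3 SD of compounds within the control limits, set per campaign, cut at about 38% in these data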;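 note: 0% = DMSO wells and 100% = medium only without gametocytes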
S1P4 agonist – agonists of human S1P4 receptor; S1P4-expressing cell line, agonist reporter assay; activation, % at 4.98 µM; AID 1509; hit rate 0.35% among 220,000; in the data active = activation above about 11%;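 note: 0% = DMSO vehicle and 100% = reference agonist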
Hsp70 act – switches on Hsp70 transcription. AID 1203. hit rate 0.04% among 200,000. HeLa Hsp70 promoter luciferase reporter, luminescence; scaled: vehicle 0, proteasome-inhibitor control 100%. activation, % at 10 µM;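 active = activation above the mean across all tested compounds plus 3 SD, cutoff set per campaign, cut at about 5.5% in these data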;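 note: 100% = MG132 at 30 µM as the positive control and 0% = DMSO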
Numbers without * were called inactive; / = no result given; ! = not active in a repeat. An excerpt weighted towards active compounds, which were near 0.83% of everything screened.

SMILES	S1P4 antagonist	S1P3 antagonist	Pf gametocyte	S1P4 agonist	Hsp70 act
O=C(Nc1nncs1)c1ccc(S(=O)(=O)c2ccccc2)cc1	-17.2	/	29.2	1.6	-0.1
COc1cc(Cc2cnc(N)nc2N)cc(OC)c1OC	12.3	-16.6	/	18.0*!	-0.2
COc1ccc(NS(=O)(=O)c2ccc3nc(COc4ccc(Cl)c(C)c4)[nH]c3c2)cc1	19.5	-13.2	-12.7	-1.1	-0.3
COc1ccc2oc(=N)c(C(=O)Nc3ccccc3Cl)cc2c1	/	/	-2.1	/	/
CCOC(=O)c1ccc2nc(CCC(=O)N[C@H](C(=O)OC)C(C)C)c(=O)n(CC)c2c1	8.7	-3.5	7.2	-0.1	0.1
NNS(=O)(=O)c1ccc(N2CCCC2=O)c([N+](=O)[O-])c1	-13.8	-3.4	28.0	2.3	0.0
CCCCNC(=O)N1c2ccccc2CC1C (configuration not stated)	4.7	-0.7	6.1	2.6	-0.1
CCCCCCn1c(COc2ccccc2F)nnc1SCC(=O)c1c(N)n(C)c(=O)n(C)c1=O	-14.1	16.3	12.6	0.8	-0.3
Cc1ccc(S(=O)(=O)NC(C(=O)Oc2ccc3ccc(=O)oc3c2)c2ccccc2)cc1 (configuration not stated)	-4.3	-14.8	7.4	5.1	0.3
O=C(CN1CCN(Cc2ccccc2Cl)CC1)N/N=C/c1cccs1	13.5	5.6	-9.9	-0.2	/
CN(C)C(=O)C12CCC(C)(C(=O)C1Br)C2(C)C (configuration not stated)	-3.0	-1.1	-8.3	-0.4	/
Cc1cc(C)cc(C(=O)Nn2cnnc2)c1	/	/	-13.2	/	/
O=C(NCc1cccnc1)NC1(c2ccccc2)CC1	-17.6	76.6*	/	1.5	-0.1
O=C1C2CCCN2C(c2cccc(F)c2)N1c1cccc(Cl)c1 (configuration not stated)	-10.8	68.1*	/	0.7	-0.4
Cc1ccc2nc3cc([N+](=O)[O-])cc([N+](=O)[O-])c3cc2c1	29.3*	-4.7	-4.7	0.3	-0.2
COc1cccc2cc(-c3ccccc3)c(=O)oc12	-14.5	-21.2	12.6	0.8	0.1
COC(=O)C1=C(N)Oc2cc(N(C)C)ccc2C1c1ccccc1OC (configuration not stated)	2.0	59.7*	/	1.1	0.1
CCC1Oc2nc(SC)nnc2-c2ccccc2N1C(=O)c1ccccc1 (configuration not stated)	9.9	-14.0	/	-1.6	-0.3
COc1ccc(S(=O)(=O)Nc2cccc(C(C)=O)c2)cc1Br	-14.3	-17.8	6.7	0.6	-0.1
CC1(C)C=C(c2ccc(O)cc2)CC(C)(C)N1	13.9	15.7	/	20.0*	-0.3
Cc1nc2ccc(NC(=O)c3ccc(Cl)c([N+](=O)[O-])c3)cc2s1	-12.3	-4.1	5.0	-1.2	-0.5
O=S(=O)(c1cccs1)N1CCN(CC(O)COC2CCCc3ccccc32)CC1 (configuration not stated)	3.4	100.1*	/	-2.3	-0.3
COC(=O)NCC(c1cccnc1)N1CCN(c2ccccc2F)CC1 (configuration not stated)	-10.1	102.0*	/	0.6	-0.4
Cc1cc(/C=N/n2cnnc2)c(C)n1-c1ccc(OCc2ccc(F)cc2)cc1	-21.5	76.9*	/	-0.1	-0.3
CCCNC(=S)N1CC2(C)CN(C(=O)C(=O)OC)CC(C)(C1)C2=O	-5.1	-9.8	-3.9	-0.5	-0.3
SMILES	S1P4 antagonist	S1P3 antagonist	Pf gametocyte	S1P4 agonist	Hsp70 act
O=C(NCc1ccccc1F)C1CCN(C(=O)NCc2ccccc2)CC1	3.2	67.9*	20.4	-0.6	-0.5
CCC(=O)N1c2ccccc2-c2nnc(SC)nc2OC1c1ccc(N(C)C)cc1 (configuration not stated)	-8.6	-44.0	/	220.4*	0.2
Cn1cc([N+](=O)[O-])c(C(=O)Nc2cc(Oc3cccnc3)cc([N+](=O)[O-])c2)n1	31.4*	/	6.8	-5.3	-0.5
CC(=O)C1=C(C)Nc2ncnn2C1c1ccc(Cl)cc1 (configuration not stated)	-4.8	80.8*	/	4.5	-0.4
Cc1c(NS(=O)(=O)c2cccs2)cccc1-c1nc2cccnc2s1	5.2	2.5	-3.7	0.3	/
CC(=O)c1sc(N/N=C2\CC3CCC2(C)C3(C)C)nc1C (configuration not stated)	12.3	17.3	9.4	-0.6	0.0
Cc1ccc(/C=C/C(=O)Nc2nc3ccccc3[nH]2)cc1	-20.9	-10.8	6.2	2.9	0.0
CC12CCC(C/C1=N/O)C2(C)CBr (configuration not stated)	-2.6	10.8	1.7	0.3	/
CC1Cc2ccccc2N1C(=O)C1CCCN(S(=O)(=O)c2cccc3cccnc23)C1 (configuration not stated)	-17.8	81.7*	/	-0.5	-0.2
Cc1onc(-c2ccccc2)c1C(=O)Nc1ccncc1	-11.1	-3.1	-12.8	1.5	-0.5
CCOc1cccc2cc(-c3nnc(-c4ccccc4)o3)c(=O)oc12	/	65.2*	/	/	/
Cn1nc(C(=O)NCc2ccc(F)cc2)c2ccccc2c1=O	2.7	90.6*	-33.5	-0.4	0.0
CCOc1ccc(C2C([N+](=O)[O-])=C(C)N(C)C(=O)N2C)cc1OC (configuration not stated)	12.1	-10.3	/	2.1	0.2
O=[N+]([O-])/C=C/c1c(OCc2ccccc2)ccc2ccccc12	14.8	/	/	2.4	0.5
CC1=N/C(=C\c2ccc([N+](=O)[O-])cc2)C(=O)N1c1ccc(C)c(Cl)c1	/	/	-9.9	/	/
CN(C)c1ccc(/C=C/c2ccc3c4ccccc4ccc3[n+]2-c2ccccc2)cc1	10.7	55.2*	-14.0	-2.9	0.3
Cc1ccc(NC(=O)c2cc(-c3ccccc3)nn2-c2ccccc2)cc1	-17.2	3.8	-22.5	8.1	-0.1
NS(=O)(=O)c1ccc(N2CCCC2=O)c([N+](=O)[O-])c1	-9.9	-18.9	38.2*	-0.5	-0.4
Nc1nonc1-c1nc2ccccc2n1Cc1ccc(F)cc1Cl	-12.8	78.0*	/	-0.7	-0.1
COc1cccc(=O)c2c(C)n(C)c(C)c12	-16.4	-31.1	38.8*	-1.8	-0.3
O=[N+]([O-])c1cc(Oc2cccnc2)cc([N+](=O)[O-])c1	-8.7	-4.5	-3.0	-0.5	-0.6
COc1cc2nc(/C=C/c3ccc(N(C)C)cc3)sc2cc1SC	23.3	54.9*	-0.1	3.4	-0.4
Cc1cccc2c1NC(=O)C2(c1ccc(O)cc1)c1ccc(O)cc1	98.4*	/	/	-5.2	0.7
COc1ccccc1-c1cc(C(F)(F)F)nc(S(=O)(=O)CCCC(=O)Nc2cccnc2Cl)n1	49.9*	-5.3	-21.8	-0.7	-0.3
CC(=O)Nc1cc(OC(C)=O)c2nonc2c1OC(C)=O	108.9*	54.4*	/	-2.9	-0.4
O=[N+]([O-])c1cccc(COc2ncnc3cc([N+](=O)[O-])ccc23)c1	-12.4	-4.8	-3.8	-2.0	/
CCOC(=O)C1=C(Cc2ccc(F)cc2)C(=O)c2ccccc2C1=O	18.1	/	-5.3	-0.9	-0.2
Cc1cc(OC(=O)c2ccccc2)n(CCC#N)n1	-0.9	102.5*	/	0.1	-0.3
COC(=O)c1cc(NC(=O)c2ccc(-c3ccccc3)cc2)ccc1Cl	-4.4	-14.1	41.4*	0.4	-0.4

Bioassay records (PubChem BioAssay)
